Measurements published in paper PMC5892938, “SARNAclust: Semi-automatic detection of RNA protein binding motifs from immunoprecipitation data”.
In all, about 11,000 sequences were measured (“log2 fold change”: median about 0.00022, highest 2% from about 0.34 on). The list shows a part of the results.

The sequences below were run against GST-SBP-SLBP (stem-loop binding protein) (Homo sapiens, UniProt Q14493 1-270) (assay: targeted RNA Bind-n-Seq; RBNS binding buffer: 25 mM Tris pH 7.5, 150 mM KCl, 3 mM MgCl2, 0.1% Tween, 0.5 mg/mL BSA, 1 mM DTT; 27 nM protein, 750 pM RNA pool; temperature not stated; high values mean tight binding). Conditions: protein: recombinant; tags: N-terminal GST and SBP (pGEX6P1-SBP); structured_RNA.
In short: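 The GST-SBP-tagged protein was expressed in Rosetta(DE3) pLysS E. coli, glutathione-purified and incubated at 27 nM with 750 pM of a designed, T7-transcribed RNA oligo pool in RBNS binding buffer. Bound RNA was reverse transcribed with a 10-nucleotide barcoded primer, PCR-amplified and sequenced on a MiSeq with 200-cycle paired-end reads. Reads were joined with FLASH, aligned with HISAT2 and collapsed by barcode. The binding signal is the DEseq log2 fold change of read counts per sequence.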

Sequence | binding signal [log2 fold change]
GGUCACGUCUCAAUCAACUCAAAAGAGGGGGGGAAAACCCCUUUGCCCUCGAUAUCAACAGCUCGCAGUCAAG | 0.336 ± 0.363
GGUCACGUCUCAAUCAACUCACAAGAGGGGGGGAAAACCCCUUUGCCCUCCGUAUCAACAGCUCGCAGUCAAG | 0.416 ± 0.404
GGUCACGUCUCAAUCAACUCACAAGAGGGGGGGAAAACCCCUUUGCCCUCGAUAUCAACAGCUCGCAGUCAAG | 0.468 ± 0.396
GGUCACGUCUCAAUCAACUCCCACGAGGGGGGGAAAACCCCUUUACCCUCACACUCAACAGCUCGCAGUCAAG | 0.366 ± 0.434
GGUCACGUCUCAAUCAACUCCCACGAGGGGGGGAAAACCCCUUUACCCUCAACCUCAACAGCUCGCAGUCAAG | 0.335 ± 0.423
GGUCACGUCUCAAUCAACUCCCACGAGGGGGGGAAAACCCCUUUACCCUCUCAAUCAACAGCUCGCAGUCAAG | 0.362 ± 0.418
GGUCACGUCUCAAUCAACUCAAUCGAGGGGGGGAAAACCCCUUUGCCCUCAUCUUCAACAGCUCGCAGUCAAG | 0.419 ± 0.432
GGUCACGUCUCAAUCAACUCAAACGAGGGGGGGAAAACCCCUUUGCCCUCAUCUUCAACAGCUCGCAGUCAAG | 0.58 ± 0.399
GGUCACGUCUCAAUCAACUCCUCAGAGGGGGGGAAAACCCCUUUACCCUCAAUAUCAACAGCUCGCAGUCAAG | 0.394 ± 0.424
GGUCACGUCUCAAUCAACUCCUCAGAGGGGGGGAAAACCCCUUUACCCUCGUCCUCAACAGCUCGCAGUCAAG | 0.382 ± 0.44
GGUCACGUCUCAAUCAACUCAAUAGAGGGGGGGAAAACCCCUUUACCCUCAAACUCAACAGCUCGCAGUCAAG | 0.319 ± 0.424
GGUCACGUCUCAAUCAACUCAACAGAGGGGGGGAAAACCCCUUUACCCUCAAUAUCAACAGCUCGCAGUCAAG | 0.362 ± 0.427
GGUCACGUCUCAAUCAACUCCCUCGAGGGGGGGAAAACCCCUUUACCCUCAUCGUCAACAGCUCGCAGUCAAG | 0.532 ± 0.391
GGUCACGUCUCAAUCAACUCCCUCGAGGGGGGGAAAACCCCUUUACCCUCAUUAUCAACAGCUCGCAGUCAAG | 0.395 ± 0.38
GGUCACGUCUCAAUCAACUCUAUUCCCAGGGAAAGCCCUGGUAUUCUCAACAGCUCGCAGUCAAG | 0.307 ± 0.273
GGUCACGUCUCAAUCAACUCUAUUCCCAGGGAAAGCCCUGGUAUUUUCAACAGCUCGCAGUCAAG | 0.387 ± 0.281
GGUCACGUCUCAAUCAACUCUAUUCCCAGGGAAAGCCCUGGCUAUCUCAACAGCUCGCAGUCAAG | 0.342 ± 0.296
GGUCACGUCUCAAUCAACUCUAUCCCCAGGGAAAUCCCUGGUAUAUUCAACAGCUCGCAGUCAAG | 0.333 ± 0.304
GGUCACGUCUCAAUCAACUCAAUCCCCAGGGAAAGCCCUGGUAUUCUCAACAGCUCGCAGUCAAG | 0.378 ± 0.274
GGUCACGUCUCAAUCAACUCUAUCCCCAGGGAAAGCCCUGGUAUAUUCAACAGCUCGCAGUCAAG | 0.366 ± 0.305
GGUCACGUCUCAAUCAACUCUUCUUCCAGGGAAAUCCCUGGCAUACUCAACAGCUCGCAGUCAAG | 0.399 ± 0.235
GGUCACGUCUCAAUCAACUCAAGUCCCAGGGAAAACCCUGGCAAUUUCAACAGCUCGCAGUCAAG | 0.381 ± 0.341
GGUCACGUCUCAAUCAACUCAAUCCCCAGGGAAAACCCUGGCUAUUUCAACAGCUCGCAGUCAAG | 0.338 ± 0.272
GGUCACGUCUCAAUCAACUCUUUUUCCAGGGAAACCCCUGGCAUACUCAACAGCUCGCAGUCAAG | 0.44 ± 0.276

Sequence | binding signal [log2 fold change]
GGUCACGUCUCAAUCAACUCAUCUCCCAGGGAAAACCCUGGUAUAUUCAACAGCUCGCAGUCAAG | 0.374 ± 0.346
GGUCACGUCUCAAUCAACUCUUUUCCCAGGGAAAUCCCUGGCAUACUCAACAGCUCGCAGUCAAG | 0.334 ± 0.22
GGUCACGUCUCAAUCAACUCUUUUUCCAGGGAAACCCCUGGUAUACUCAACAGCUCGCAGUCAAG | 0.445 ± 0.233
GGUCACGUCUCAAUCAACUCUAUUCCCAGGGAAACCCCUGGCAUACUCAACAGCUCGCAGUCAAG | 0.311 ± 0.273
GGUCACGUCUCAAUCAACUCUAUUCCCAGGGAAAACCCUGGCAUUUUCAACAGCUCGCAGUCAAG | 0.49 ± 0.262
GGUCACGUCUCAAUCAACUCAAUCCCCAGGGAAAACCCUGGCAUACUCAACAGCUCGCAGUCAAG | 0.351 ± 0.232
GGUCACGUCUCAAUCAACUCAACUUCCAGGGAAAACCCUGGCAUUUUCAACAGCUCGCAGUCAAG | 0.305 ± 0.262
GGUCACGUCUCAAUCAACUCUACUCCCAGGGAAAACCCUGGUAAUUUCAACAGCUCGCAGUCAAG | 0.454 ± 0.318
GGUCACGUCUCAAUCAACUCUUCUCCCAGGGAAACCCCUGGCAUUCUCAACAGCUCGCAGUCAAG | 0.304 ± 0.257
GGUCACGUCUCAAUCAACUCUUUUUCCAGGGAAAACCCUGGCGUAUUCAACAGCUCGCAGUCAAG | 0.352 ± 0.225
GGUCACGUCUCAAUCAACUCUUUUUCCAGGGAAAACCCUGGCAUGUUCAACAGCUCGCAGUCAAG | 0.34 ± 0.244
GGUCACGUCUCAAUCAACUCAGUUUCCAGGGAAAACCCUGGCUUUCUCAACAGCUCGCAGUCAAG | 0.31 ± 0.297
GGUCACGUCUCAAUCAACUCAUCUCCCAGGGAAAACCCUGGCAUUCUCAACAGCUCGCAGUCAAG | 0.367 ± 0.304
GGUCACGUCUCAAUCAACUCCUUAGAGGGGGGGAAAACCCCUUUACCCUCAAAAUCAACAGCUCGCAGUCAAG | 0.546 ± 0.43
GGUCACGUCUCAAUCAACUCCUUAGAGGGGGGGAAAACCCCUUUACCCUCGUUAUCAACAGCUCGCAGUCAAG | 0.302 ± 0.406
GGUCACGUCUCAAUCAACUCAAUGGAGGGGGGGAAAACCCCUUUACCCUCAAAAUCAACAGCUCGCAGUCAAG | 0.547 ± 0.434
GGUCACGUCUCAAUCAACUCCUUAGAGGGGGGGAAAACCCCUUUACCCUCAACUUCAACAGCUCGCAGUCAAG | 0.489 ± 0.43
GGUCACGUCUCAAUCAACUCCUUAGAGGGGGGGAAAACCCCUUUACCCUCAACCUCAACAGCUCGCAGUCAAG | 0.395 ± 0.407
GGUCACGUCUCAAUCAACUCAUCAGAGGGGGGGAAAACCCCUUUACCCUCAUCCUCAACAGCUCGCAGUCAAG | 0.388 ± 0.447
GGUCACGUCUCAAUCAACUCAUAGGAGGGGGGGAAAACCCCUUUACCCUCAACUUCAACAGCUCGCAGUCAAG | 0.451 ± 0.453
GGUCACGUCUCAAUCAACUCAUAGGAGGGGGGGAAAACCCCUUUACCCUCAUCAUCAACAGCUCGCAGUCAAG | 0.315 ± 0.446
GGUCACGUCUCAAUCAACUCAUCAGAGGGGGGGAAAACCCCUUUACCCUCAACUUCAACAGCUCGCAGUCAAG | 0.39 ± 0.431
GGUCACGUCUCAAUCAACUCCCCAGAGGGGGGGAAAACCCCUUUACCCUCAUCCUCAACAGCUCGCAGUCAAG | 0.566 ± 0.415
GGUCACGUCUCAAUCAACUCUUCAGAGGGGGGGAAAACCCCUUUACCCUCACAAUCAACAGCUCGCAGUCAAG | 0.311 ± 0.418

Sequence | binding signal [log2 fold change]
GGUCACGUCUCAAUCAACUCCUUAGAGGGGGGGAAAACCCCUUUGCCCUCCGUAUCAACAGCUCGCAGUCAAG | 0.307 ± 0.406
GGUCACGUCUCAAUCAACUCCUUAGAGGGGGGGAAAACCCCUUUGCCCUCGUUUUCAACAGCUCGCAGUCAAG | 0.342 ± 0.445
GGUCACGUCUCAAUCAACUCCUUAGAGGGGGGGAAAACCCCUUUGCCCUCAACAUCAACAGCUCGCAGUCAAG | 0.411 ± 0.394
GGUCACGUCUCAAUCAACUCCUUAGAGGGGGGGAAAACCCCUUUGCCCUCACCGUCAACAGCUCGCAGUCAAG | 0.412 ± 0.444
GGUCACGUCUCAAUCAACUCUACGGCAGGAGUUUACUCCUGGAAUCUCAACAGCUCGCAGUCAAG | 0.318 ± 0.232
GGUCACGUCUCAAUCAACUCAACAGAGGGGGGGAAAACCCCUUUACCCUCACCAUCAACAGCUCGCAGUCAAG | 0.341 ± 0.391
GGUCACGUCUCAAUCAACUCAAUAGAGGGGGGGAAAACCCCUUUACCCUCACCAUCAACAGCUCGCAGUCAAG | 0.306 ± 0.41
GGUCACGUCUCAAUCAACUCAAAAGAGGGGGGGAAAACCCCUUUACCCUCACCAUCAACAGCUCGCAGUCAAG | 0.563 ± 0.413
GGUCACGUCUCAAUCAACUCUCUAGAGGGGGGGAAAACCCCUUUACCCUCACCAUCAACAGCUCGCAGUCAAG | 0.354 ± 0.424
GGUCACGUCUCAAUCAACUCCACAGAGGGGGGGAAAACCCCUUUACCCUCCAUCUCAACAGCUCGCAGUCAAG | 0.416 ± 0.406
GGUCACGUCUCAAUCAACUCCAAGGAGGGGGGGAAAACCCCUUUACCCUCAAUCUCAACAGCUCGCAGUCAAG | 0.482 ± 0.442
GGUCACGUCUCAAUCAACUCCCUAGAGGGGGGGAAAACCCCUUUACCCUCACAAUCAACAGCUCGCAGUCAAG | 0.389 ± 0.428
GGUCACGUCUCAAUCAACUCCCUAGAGGGGGGGAAAACCCCUUUACCCUCAAUGUCAACAGCUCGCAGUCAAG | 0.558 ± 0.455
GGUCACGUCUCAAUCAACUCAUCGCCAGGAGUUUGCUCCUGUAUUUUCAACAGCUCGCAGUCAAG | 0.321 ± 0.274
GGUCACGUCUCAAUCAACUCAUCGUCAGGAGUUUUCUCCUGUAAACUCAACAGCUCGCAGUCAAG | 0.313 ± 0.233
GGUCACGUCUCAAUCAACUCUUUCUCAGGAGUUUACUCCUGUAUAUUCAACAGCUCGCAGUCAAG | 0.355 ± 0.213
GGUCACGUCUCAAUCAACUCAAUCUCAGGAGUUUUCUCCUGUAUACUCAACAGCUCGCAGUCAAG | 0.429 ± 0.219
GGUCACGUCUCAAUCAACUCUUUCUCAGGAGUUUCCUCCUGUUUACUCAACAGCUCGCAGUCAAG | 0.312 ± 0.17
GGUCACGUCUCAAUCAACUCUAUCUCAGGAGUUUACUCCUGUAUAUUCAACAGCUCGCAGUCAAG | 0.337 ± 0.252
GGUCACGUCUCAAUCAACUCCAUCGAGGGGGGGAAAACCCCUUUACCCUCAAUAUCAACAGCUCGCAGUCAAG | 0.429 ± 0.437
GGUCACGUCUCAAUCAACUCCAUCGAGGGGGGGAAAACCCCUUUACCCUCCAAUUCAACAGCUCGCAGUCAAG | 0.49 ± 0.445
GGUCACGUCUCAAUCAACUCAUACGAGGGGGGGAAAACCCCUUUACCCUCUCCAUCAACAGCUCGCAGUCAAG | 0.329 ± 0.398
GGUCACGUCUCAAUCAACUCAAACGAGGGGGGGAAAACCCCUUUACCCUCCAUAUCAACAGCUCGCAGUCAAG | 0.344 ± 0.458
